CTSL1 counter = Fasciola hepatica cathepsin L1 inhibitors, primary screen, counter-screen for PFM18AAP inhibitor project, biochemical, QFRET, fluorogenic peptide substrate; hit rate 0.49% among 300,000; recombinant F. hepatica cathepsin L1, Z-Leu-Arg-MCA fluorescence; inhibition, % at 5.96 µM;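 active means inhibition above the mean of all tested compounds plus 3 SD, set per screening campaign, cut at about 17% in these data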;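 further: 0% = plate median of test compound wells and 100% = 1 µM Z-Phe-Ala-diazomethylketone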
Calb FLC = C. albicans growth inhibition with fluconazole, primary screen, CaCi-2 strain, Alamar Blue fluorescence; growth inhibition, % (concentration not given with the values); C. albicans CaCi-2 (fluconazole-resistant clinical isolate) + fluconazole, 48 h; hit rate 0.57% among 300,000;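 active means growth inhibition above about 58% in most replicates, limit read from the data, passing the limit was not always enough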;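 further: all wells also contain fluconazole at 8 µg/ml as a sub-toxic cotreatment; 0% = median of DMSO wells and 100% = median of geldanamycin control wells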
Rin1 Abl inh = inhibitors of Rin1-Abl protein binding, primary screen, biochemical, TR-FRET; inhibition, % at 7.35 µM; Tyrosine-protein kinase ABL1 (Homo sapiens) + Ras and Rab interactor 1 (Homo sapiens), …; hit rate 0.4% among 360,000; in the data active means inhibition above about 5%, passing the limit was not always enough
M18AAP inhibitor = PfM18AAP inhibitors, malaria aminopeptidase, primary screen, biochemical, QFRET, recombinant enzyme; M18 aspartyl aminopeptidase (Plasmodium falciparum 3D7); H-Glu-NHMec fluorogenic cleavage; inhibition, % at 7.35 µM; hit rate 1.2% among 290,000;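 active means inhibition above the campaign mean inhibition over all tested compounds plus 3 SD, cut at about 28% in these data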;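 further: 0% = plate median of test compound wells and 100% = 2 mM ZnCl2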
An asterisk follows results filed as active; / = no result given. This is a sample that favours compounds with a hit; in the whole collection about 2.1% have one here.

SMILES | CTSL1 counter | Calb FLC | Rin1 Abl inh | M18AAP inhibitor
C#CCOCCOCCOCCNc1nc(N2CCN(C(=O)CCCCCCCCCCNC(=O)Cn3cc(CCCCCN)nn3)CC2)nc(N2CCN(C(=O)CCCCCCCCCCNC(=O)[C@H](CO)n3cc(CCCCCN)nn3)CC2)n1 | 7 | / | 5 | /
CC(=O)Nc1ccc(NC(=O)C(C)OC(=O)c2ccccc2NS(=O)(=O)c2cccs2)cc1 (centres undefined) | -4 | 0 | -2 | -7
COc1ccccc1C(=O)NNC(=O)C(=O)NC(C)C | 6 | -15 | 7 | 10
C=C(CCC(=O)c1ccccc1)C(=O)c1ccccc1 | 41* | 38 | -1 | -16
C[C@H](NC(=O)[C@@H]1CSC2c3ccccc3C(=O)N21)C(=O)NCc1c(F)cccc1Cl (some centres undefined) | -9 | 8 | -1 | 10
CCOC(=O)c1c(NC(=O)C2Cc3ccccc3C(=O)O2)sc2c1CCCC2 (centres undefined) | 1 | 104* | 2 | /
CC(=O)Nc1cccc(C(=O)NNC(=O)c2ccc(NS(=O)(=O)c3cccs3)cc2)c1 | / | / | 0 | /
CC(C)(C)CN1CCC(Oc2cccc(C(=O)N3CCNC(=O)C3(C)C)c2)CC1 | 19* | -9 | 0 | 7
COC(=O)CSC1=C(C#N)C(c2ccc(C)cc2)C2=C(CCCC2=O)N1 (centres undefined) | -2 | -10 | -7 | 30*
CCN(CC)CCN(C(=O)CCS(=O)(=O)c1ccccc1)c1nc2cc(OC)c(OC)cc2s1 | 7 | 0 | 2 | -3
Cc1ccc(-n2c(O)c(C=Nc3ccccc3-c3n[nH]c(=S)[nH]c3=O)c3ccccc3c2=O)cc1C | / | 100* | 1 | 7
O=C(N/N=C/c1sc(N2CCOCC2)nc1-c1ccccc1)c1cccc(S(=O)(=O)N2CCOCC2)c1 | -3 | 98* | -2 | -10
NS(=O)(=O)c1ccc(N=Nc2c(=O)[nH]n3c(=O)c4c([nH]c23)CCCC4)cc1 | 7 | -7 | -5 | 48*
O=C(NC(c1ccccc1)c1cc(Cl)c2cccnc2c1O)c1cccnc1 (centres undefined) | -2 | 92* | / | 0
COc1cc2c(cc1OC(C)=O)CCCCC2=O | / | / | 4 | /
N#C/C(=C\c1ccc(O)c(Br)c1)C(=O)NCc1ccccc1 | 22* | 62 | 1 | -1
Nn1cnnc1SCC(=O)N(C1CCCCC1)C1CCCCC1 | 2 | 9 | 1 | 3
Cc1ccc2[nH]c3c(c2c1)CN(C(=O)CN(C)CC1OCCO1)CC3 | 17* | 15 | -2 | 4
CC(C)(C)CC(=O)Nc1nnc(C(F)(F)F)s1 | -2 | 82* | 2 | 2
C=C[C@@H]1c2ccccc2N(S(=O)(=O)c2ccc(C)cc2)[C@H](c2ccc(C(=O)OC)cc2)C1(C#N)C#N | / | / | 0 | /
CC(=O)Nc1cccc(C(=O)NC2CCCc3c2cnn3-c2cc(C)cc(C)c2)c1 (centres undefined) | -1 | 6 | 0 | -12
Cc1onc(-c2ccccc2)c1C(=O)OCC(=O)N1CCCCC1 | / | / | 0 | /
CCN1/C(=C/C=C/c2oc3ccc(-c4ccccc4)cc3[n+]2CC)Oc2ccc(-c3ccccc3)cc21 | -1 | 75* | -20 | -1
Cn1c(Cc2ccccc2)n[nH]c1=S | -1 | 1 | 0 | 30*
Cc1cc[n+](C2=C([O-])c3ccccc3C(=O)/C2=N\S(=O)(=O)c2cccs2)cc1C | 27* | 55 | 0 | 4
SMILES | CTSL1 counter | Calb FLC | Rin1 Abl inh | M18AAP inhibitor
CC(C)Cn1c(-c2nn(C)cc2Cl)n[nH]c1=S | -2 | 6 | -6 | 12
Cc1cccc(C(=O)CC(=O)c2cc(Cl)ccc2O)c1 | 7 | 98* | 2 | 5
O=C(CCCCCN1C(=O)c2cccc3cccc(c23)C1=O)N1CCOCC1 | 0 | 107* | -6 | 4
COC(=O)c1ccc(NC(C)=O)cc1O | / | / | / | -4
O=C(O)CCCC(=O)OCCCCc1cccs1 | -2 | 1 | -2 | -3
Cc1ccc(C(=O)NCc2cccnc2)cc1S(=O)(=O)Nc1ccccc1 | -2 | -7 | 3 | 0
C=CC[C@@H]1C=C(C)C[C@H](C)C[C@H](OC)[C@H]2O[C@@](O)(C(=O)C(=O)N3CCCC[C@H]3C(=O)O[C@H](/C(C)=C/[C@@H]3CC[C@@H](O)[C@H](OC)C3)[C@H](C)[C@@H](O)CC1=O)[C@H](C)C[C@@H]2OC | 3 | 117* | / | /
C#CCOCCOCCOCCNc1nc(N2CCN(C(=O)CCCCCCCCCCNC(=O)[C@H](CCCCN)n3cc(CCO)nn3)CC2)nc(N2CCN(C(=O)CCCCCCCCCCNC(=O)[C@H](CCCN=C(N)N)n3cc(C[C@@H](C)CC)nn3)CC2)n1 | -3 | / | 22* | /
Cc1ccc(N=Nc2c(N)[nH]n3c(=O)cc(C)nc23)cc1 | 3 | 1 | -6 | 31*
O=C(NCCC1CC1(Cl)Cl)c1ccc([N+](=O)[O-])cc1 (centres undefined) | -4 | 4 | -2 | 3
c1ccc(-c2cccc(-c3ccccn3)n2)nc1 | 2 | 100* | -13 | 8
Cc1nc2c(-c3ccc(F)cc3)cnn2c(N)c1-c1ccccc1 | 19* | -6 | 0 | 7
Cc1ccc(NC2c3ncccc3C(=O)N2c2ccccc2C)cc1C (centres undefined) | -2 | -11 | 0 | 29*
CCNC(=S)NNC(=O)c1cc(-c2ccc(OCC)cc2)nc2ccccc12 | 0 | 17 | 3 | 0
COc1ccc(-c2nn(CCC#N)cc2C(=O)Nc2cccc(C(=O)O)c2)cc1[N+](=O)[O-] | 1 | -8 | -1 | 3
COc1cc(OC)c(C2CC(=O)N3CN(c4ccccc4C)CSC3=C2C#N)cc1OC (centres undefined) | 31* | 12 | / | 43*
O=C1CSC(=S)N1c1cccc(Br)c1 | 0 | -16 | -1 | 30*
CCOC(=O)CNc1nc(C#N)nc(N2CCOCC2)n1 | 23* | 0 | 0 | -6
Cc1cc(Cl)ccc1OCc1cn2cccnc2n1 | 5 | 61* | -1 | 5
O=C(O)c1cc(-c2ccccc2)nn1CC1CC(c2cccc([N+](=O)[O-])c2)=NO1 (centres undefined) | 2 | 5 | / | /
O=C(COC(=O)c1cc2ccccc2cc1O)NC1CCCCC1 | / | / | 0 | /
CCN=C1S/C(=C/c2ccc(-c3ccc(F)cc3)o2)C(=O)N1CC | 18* | 1 | 1 | -1
CCN(CC)C(=O)c1sc(N)c(C#N)c1C | 7 | 2 | 4 | -4
Cc1cccc(C)c1NC(=O)CN(C)C(=O)C1CC(=O)N(c2cccc3ccccc23)C1 (centres undefined) | / | / | -2 | /
CNC(=S)N1N=C(c2ccccc2)CC1c1ccccc1Cl (centres undefined) | 1 | 65* | 1 | -1
SMILES | CTSL1 counter | Calb FLC | Rin1 Abl inh | M18AAP inhibitor
Cc1ccc(/C=N/NC(=O)c2c(-c3ccccc3)noc2C)c(O)c1 | 2 | 112* | -2 | 8
CC12CCC(C(=O)NCCCN3CCOCC3)(C(Br)C1=O)C2(C)C (centres undefined) | -4 | -7 | 1 | -4
CCOC(=O)c1cnc(-n2nc(C)cc2C)[nH]c1=O | 0 | -3 | -3 | 6
COc1cccc(/C=N/Nc2cc(-n3nc(C)cc3-c3ccccc3)ncn2)c1O | -3 | 82* | -5 | -1
CCc1nc2c(OCc3ccc(C(F)(F)F)cc3)cccn2c1N(C)C(=O)c1ccncc1 | / | / | 0 | /
CCn1cc(CNC(=S)Nc2cccc3ccccc23)cn1 | -4 | -7 | -2 | 1
COC(=O)[C@H](CCSC)NC(=O)Cn1cnc2c(NCc3ccccc3)ncnc21 | / | / | -4 | /

Assay outcomes as filed in PubChem BioAssay.
